Assay results from ChEMBL document CHEMBL3988442, “University of Dundee, Small-Polar-MMV Screening Library” (2021).
For some assays here: Results with a measured potency or affinity are listed apart.

Key:
Design in all cases: scale not given: direction of the effect not stated beside the values
[1] = target: Protein translocase subunit SecA (Escherichia coli (strain K12)) (UniProt P10408); test: Assay to Identify E. coli SecA ATPase Inhibitors; format: functional; details: 30 µM
[2] = target: T1, Ubiquitin-activating enzyme e1, putative (Leishmania donovani (strain BPK282A1)) (UniProt E9BSI1); test: Leishmania donovani Ubiquitin Activating Enzyme (LdE1); format: functional; details: 30 µM
T1 sequence (whole entry): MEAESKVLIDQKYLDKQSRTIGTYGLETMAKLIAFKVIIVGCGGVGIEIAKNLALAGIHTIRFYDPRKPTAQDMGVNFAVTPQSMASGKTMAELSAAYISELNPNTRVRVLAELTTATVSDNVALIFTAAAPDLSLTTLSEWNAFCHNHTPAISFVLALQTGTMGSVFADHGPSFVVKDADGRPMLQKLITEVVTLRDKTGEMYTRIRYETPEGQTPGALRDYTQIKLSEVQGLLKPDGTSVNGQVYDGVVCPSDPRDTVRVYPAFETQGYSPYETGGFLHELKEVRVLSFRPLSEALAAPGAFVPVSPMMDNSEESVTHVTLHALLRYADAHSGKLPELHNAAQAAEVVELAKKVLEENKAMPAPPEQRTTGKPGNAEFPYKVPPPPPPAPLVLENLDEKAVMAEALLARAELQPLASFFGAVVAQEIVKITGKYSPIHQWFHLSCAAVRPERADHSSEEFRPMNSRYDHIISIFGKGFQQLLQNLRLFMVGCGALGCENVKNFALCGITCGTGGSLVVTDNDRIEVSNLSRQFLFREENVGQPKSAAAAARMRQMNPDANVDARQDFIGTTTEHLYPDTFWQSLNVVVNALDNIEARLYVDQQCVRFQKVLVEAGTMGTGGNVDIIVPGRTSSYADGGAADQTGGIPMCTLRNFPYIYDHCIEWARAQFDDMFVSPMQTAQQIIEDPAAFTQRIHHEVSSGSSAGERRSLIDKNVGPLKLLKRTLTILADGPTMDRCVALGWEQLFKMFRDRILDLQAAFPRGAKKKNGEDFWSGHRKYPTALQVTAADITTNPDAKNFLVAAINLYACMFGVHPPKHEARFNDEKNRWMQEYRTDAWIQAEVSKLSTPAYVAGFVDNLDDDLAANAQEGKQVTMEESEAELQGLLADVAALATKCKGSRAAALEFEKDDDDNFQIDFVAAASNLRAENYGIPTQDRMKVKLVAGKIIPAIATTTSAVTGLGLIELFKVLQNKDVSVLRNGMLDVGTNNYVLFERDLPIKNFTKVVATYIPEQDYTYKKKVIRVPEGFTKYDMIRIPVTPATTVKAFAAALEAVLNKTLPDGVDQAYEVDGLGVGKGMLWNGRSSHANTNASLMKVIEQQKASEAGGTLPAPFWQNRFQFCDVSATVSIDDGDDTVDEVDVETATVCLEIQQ

[3] = target: AMP-activated protein kinase, AMPK (Homo sapiens) (UniProt P54646+O43741+P54619+Q9UGJ0+Q9Y478+Q13131+Q9UGI9); test: AMP-dependent Kinase enzyme assay. An in vitro enzyme assay that detects ADP turnover that is directly proportional to AMPK activity. This uses naive AMPK that is activated during the assay with MK-8722; format: functional; details: 30 µM
[4] = target: Sialic acid-binding Ig-like lectin 9 (Homo sapiens) (UniProt Q9Y336); test: Hs-Siglec9 ALPHAscreen SOP 20170721; details: 10 µM
Trypanosoma cruzi = test: Trypanosoma cruzi phosphomannomutase and mannose-1-phosphate guanylyltransferase assay; format: functional; details: 10 µM
[5] = target: T2, Arginase-2, mitochondrial (Homo sapiens) (UniProt P78540); test: in vitro enzyme assay to detect the production of urea directly proportional to the activity of Arginase II; format: functional; details: 33.3 µM; further: in the data most compounds retested in dose-response had high values
T2 sequence (whole entry): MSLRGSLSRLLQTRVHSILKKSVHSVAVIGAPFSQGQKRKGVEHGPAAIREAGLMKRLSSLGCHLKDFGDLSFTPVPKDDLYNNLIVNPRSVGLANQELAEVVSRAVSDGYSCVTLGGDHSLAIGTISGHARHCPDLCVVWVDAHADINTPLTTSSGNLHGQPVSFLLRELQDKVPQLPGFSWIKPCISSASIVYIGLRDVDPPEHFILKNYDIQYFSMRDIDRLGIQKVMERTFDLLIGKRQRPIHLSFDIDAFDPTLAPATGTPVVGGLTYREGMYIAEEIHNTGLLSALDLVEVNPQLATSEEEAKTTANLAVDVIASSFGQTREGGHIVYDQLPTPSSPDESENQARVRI

[6] = target: T3, Proteasome subunit beta (Trypanosoma cruzi) (UniProt O96673); test: Trypanosoma cruzi proteasome chymotrypsin-like activity (TcProtChymo) assay.; further: in the data most compounds retested in dose-response had high values; format: functional; details: 9.37 µM
T3 sequence (whole entry): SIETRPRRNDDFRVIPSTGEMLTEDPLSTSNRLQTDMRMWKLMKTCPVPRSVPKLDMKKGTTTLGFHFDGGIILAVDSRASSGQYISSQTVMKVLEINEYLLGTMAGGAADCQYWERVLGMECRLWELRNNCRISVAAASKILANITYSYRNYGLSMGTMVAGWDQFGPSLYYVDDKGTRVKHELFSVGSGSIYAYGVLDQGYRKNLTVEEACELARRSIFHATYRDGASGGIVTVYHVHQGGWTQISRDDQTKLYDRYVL

Homo sapiens = organism: Homo sapiens; test: To identify inhibition of the IFN signalling (Jak-Stat) pathway via expression of an eGFP reporter gene under the control of an IFN-stimulated response element (ISRE) containing MxA promoter.; format: functional; details: 30 µM
[7] = target: T4, Tyrosyl-tRNA synthetase, putative (Trypanosoma cruzi (strain CL Brener)) (UniProt Q4DSP6); test: Trypanosoma cruzi tyrosyl tRNA synthetase (TcYRS) _High Tyrosine SOP; format: functional; details: 30 µM; further: in the data most compounds retested in dose-response had high values
T4 sequence (whole entry): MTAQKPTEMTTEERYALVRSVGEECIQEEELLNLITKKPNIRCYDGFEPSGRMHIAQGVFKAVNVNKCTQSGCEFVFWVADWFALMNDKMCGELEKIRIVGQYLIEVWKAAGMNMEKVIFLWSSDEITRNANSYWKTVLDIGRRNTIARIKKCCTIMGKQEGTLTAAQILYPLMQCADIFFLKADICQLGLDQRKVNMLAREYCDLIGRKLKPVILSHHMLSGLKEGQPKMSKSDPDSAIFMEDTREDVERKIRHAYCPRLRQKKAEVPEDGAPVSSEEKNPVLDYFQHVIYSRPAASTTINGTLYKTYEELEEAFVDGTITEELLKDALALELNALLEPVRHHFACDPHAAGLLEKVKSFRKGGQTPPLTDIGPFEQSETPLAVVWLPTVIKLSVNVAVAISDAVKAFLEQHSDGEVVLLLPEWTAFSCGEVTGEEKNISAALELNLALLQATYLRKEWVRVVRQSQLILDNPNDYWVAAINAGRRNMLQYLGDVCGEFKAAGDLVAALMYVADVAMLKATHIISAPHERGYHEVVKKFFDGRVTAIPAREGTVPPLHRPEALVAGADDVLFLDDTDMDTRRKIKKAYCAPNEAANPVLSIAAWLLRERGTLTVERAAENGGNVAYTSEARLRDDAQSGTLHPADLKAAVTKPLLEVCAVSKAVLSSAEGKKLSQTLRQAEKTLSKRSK

[8] = target: T4, Tyrosyl-tRNA synthetase, putative (Trypanosoma cruzi (strain CL Brener)); test: Trypanosoma cruzi tyrosyl tRNA synthetase (TcYRS) SOP; format: functional; details: 30 µM
[9] = target: Chromo domain-containing protein 1 (Saccharomyces cerevisiae (strain ATCC 204508 / S288c) (Baker's yeast)) (UniProt P32657); test: ScCHD-1 Enzyme Inhibition Assay; format: functional; details: 30 µM; further: in the data most compounds retested in dose-response had high values
Sequence of Chromo domain-containing protein 1 (Saccharomyces cerevisiae (strain ATCC 204508 / S288c) (Baker's yeast)) (P32657 whole entry, the tested form may be a part): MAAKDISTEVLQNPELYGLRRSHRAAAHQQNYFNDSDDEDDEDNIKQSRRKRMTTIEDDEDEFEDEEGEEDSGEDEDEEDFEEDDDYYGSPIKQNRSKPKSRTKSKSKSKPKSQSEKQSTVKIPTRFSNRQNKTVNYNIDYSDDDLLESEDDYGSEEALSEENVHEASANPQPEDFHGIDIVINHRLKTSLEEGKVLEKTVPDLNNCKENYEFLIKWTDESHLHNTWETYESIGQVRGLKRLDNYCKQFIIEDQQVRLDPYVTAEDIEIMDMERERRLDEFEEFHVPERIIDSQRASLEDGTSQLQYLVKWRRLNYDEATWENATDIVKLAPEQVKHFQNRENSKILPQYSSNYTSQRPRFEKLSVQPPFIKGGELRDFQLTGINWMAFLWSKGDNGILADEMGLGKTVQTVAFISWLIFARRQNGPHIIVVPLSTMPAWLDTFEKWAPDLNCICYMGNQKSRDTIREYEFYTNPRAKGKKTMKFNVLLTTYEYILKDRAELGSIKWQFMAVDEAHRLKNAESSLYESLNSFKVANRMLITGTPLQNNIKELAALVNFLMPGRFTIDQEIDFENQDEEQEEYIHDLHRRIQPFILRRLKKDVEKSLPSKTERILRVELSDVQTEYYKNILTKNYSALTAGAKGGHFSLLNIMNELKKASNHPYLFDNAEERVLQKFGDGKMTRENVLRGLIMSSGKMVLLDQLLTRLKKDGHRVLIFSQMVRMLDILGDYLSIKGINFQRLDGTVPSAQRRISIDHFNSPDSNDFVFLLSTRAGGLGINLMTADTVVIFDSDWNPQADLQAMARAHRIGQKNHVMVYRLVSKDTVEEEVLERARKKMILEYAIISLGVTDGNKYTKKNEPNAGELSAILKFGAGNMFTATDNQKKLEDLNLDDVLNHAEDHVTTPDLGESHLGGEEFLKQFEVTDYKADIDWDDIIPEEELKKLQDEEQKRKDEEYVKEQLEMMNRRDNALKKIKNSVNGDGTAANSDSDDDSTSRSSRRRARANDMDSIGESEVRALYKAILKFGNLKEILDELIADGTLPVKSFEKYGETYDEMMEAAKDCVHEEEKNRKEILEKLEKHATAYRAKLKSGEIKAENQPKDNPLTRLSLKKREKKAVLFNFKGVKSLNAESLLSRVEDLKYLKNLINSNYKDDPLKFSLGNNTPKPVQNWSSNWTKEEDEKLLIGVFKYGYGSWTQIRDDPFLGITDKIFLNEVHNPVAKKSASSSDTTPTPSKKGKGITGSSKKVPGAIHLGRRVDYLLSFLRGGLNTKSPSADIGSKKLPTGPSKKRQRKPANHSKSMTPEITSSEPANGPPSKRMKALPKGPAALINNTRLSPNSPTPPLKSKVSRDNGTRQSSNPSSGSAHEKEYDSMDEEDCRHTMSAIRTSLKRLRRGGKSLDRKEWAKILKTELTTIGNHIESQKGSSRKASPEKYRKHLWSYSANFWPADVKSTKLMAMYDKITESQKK

Sequence of Sialic acid-binding Ig-like lectin 9 (Homo sapiens) (Q9Y336 whole entry): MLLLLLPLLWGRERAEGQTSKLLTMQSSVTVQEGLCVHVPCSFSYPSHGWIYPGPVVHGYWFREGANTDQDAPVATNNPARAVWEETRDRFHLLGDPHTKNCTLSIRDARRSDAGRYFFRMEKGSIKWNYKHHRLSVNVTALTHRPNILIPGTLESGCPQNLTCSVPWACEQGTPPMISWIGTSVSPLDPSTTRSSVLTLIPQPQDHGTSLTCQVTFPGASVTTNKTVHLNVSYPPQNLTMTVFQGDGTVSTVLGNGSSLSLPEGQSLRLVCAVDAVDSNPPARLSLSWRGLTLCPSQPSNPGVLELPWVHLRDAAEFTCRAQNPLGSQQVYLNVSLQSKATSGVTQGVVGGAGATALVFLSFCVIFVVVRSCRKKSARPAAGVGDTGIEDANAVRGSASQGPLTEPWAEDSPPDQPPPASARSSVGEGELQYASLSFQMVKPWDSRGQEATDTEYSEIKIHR
Sequence of Protein translocase subunit SecA (Escherichia coli (strain K12)) (P10408 whole entry): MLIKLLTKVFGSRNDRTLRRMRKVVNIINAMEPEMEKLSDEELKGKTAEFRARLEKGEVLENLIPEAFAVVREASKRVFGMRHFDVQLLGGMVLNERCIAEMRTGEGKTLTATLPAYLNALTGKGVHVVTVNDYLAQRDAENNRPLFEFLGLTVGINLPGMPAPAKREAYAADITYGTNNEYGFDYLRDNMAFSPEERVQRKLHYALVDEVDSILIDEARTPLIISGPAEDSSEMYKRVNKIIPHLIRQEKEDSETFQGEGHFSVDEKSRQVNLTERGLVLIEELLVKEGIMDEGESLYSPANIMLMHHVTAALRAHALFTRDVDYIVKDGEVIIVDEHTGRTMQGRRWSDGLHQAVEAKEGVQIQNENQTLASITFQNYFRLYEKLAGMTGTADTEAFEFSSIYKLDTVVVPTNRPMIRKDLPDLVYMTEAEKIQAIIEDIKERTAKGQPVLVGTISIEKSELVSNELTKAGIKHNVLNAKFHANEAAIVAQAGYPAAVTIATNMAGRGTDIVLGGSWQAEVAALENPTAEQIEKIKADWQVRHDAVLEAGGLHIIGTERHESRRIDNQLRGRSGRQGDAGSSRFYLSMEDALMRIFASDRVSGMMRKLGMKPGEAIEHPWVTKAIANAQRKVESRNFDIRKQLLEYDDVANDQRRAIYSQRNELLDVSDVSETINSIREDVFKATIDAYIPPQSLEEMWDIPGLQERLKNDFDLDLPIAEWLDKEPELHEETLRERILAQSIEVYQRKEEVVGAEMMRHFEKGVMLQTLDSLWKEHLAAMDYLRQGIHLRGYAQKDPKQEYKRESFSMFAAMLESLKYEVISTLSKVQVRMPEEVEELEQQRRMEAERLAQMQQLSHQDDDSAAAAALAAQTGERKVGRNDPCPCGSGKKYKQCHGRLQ

Compound | Percent Effect [1] | Percent Effect [2] | Percent Effect [3] | Percent Effect [4] | Percent Effect (Trypanosoma cruzi) | Percent Effect [5] | Percent Effect [6] | Percent Effect (Homo sapiens) | Percent Effect [7] | Percent Effect [8] | Percent Effect [9]
CC(=O)N1CCN(CCNS(=O)(=O)c2ccc(C)c(F)c2)CC1 | -5.17% | 18.4% | -1.98% | -13.7% | 3.41% | 1.18% | 7.96% | 3.39% | -1.06% | 13% | -13.1%
CS(=O)(=O)c1ccccc1C(=O)NCC1Cc2ccccc2O1 (stereo not given) | -1.96% | 11% | -2.95% | 0.634% | -4.31% | 0.455% | 19% | 20.8% | 4.3% | 7.5% | -5.76%
COc1cccc(CCC2CCCN(C(=O)C3=NN(C)C(=O)CC3)C2)c1 (stereo not given) | -0.975% | -10.8% | -2.43% | -1.4% | -3.28% | 0.952% | 3.79% | 6.9% | 3.7% | 4.88% | -1.44%
COc1c(CNCc2cccc(CN(C)C)c2)c(C)nn1C | -7.85% | 10.8% | -5.13% | 6.33% | -2.17% | -4.01% | -0.36% | 13.9% | 4.43% | 6.17% | -5.81%
CN(C)S(=O)(=O)c1ccc(CN2CCCC2c2ccc[nH]2)o1 (stereo not given) | -6.1% | -13.2% | -1.76% | -2.17% | -2.52% | -0.719% | -2.79% | -1.99% | 4.43% | -6.17% | 5.79%
CN(C)C(CNC(=O)NCCc1cccc(O)c1)c1ccco1 (stereo not given) | -1.55% | 5.41% | 0.167% | 22.4% | 3.81% | 6.7% | 13% | -1.66% | 0% | 6.17% | -9.98%
O=S1(=O)N=C(SCc2ccc(Cl)cc2)Nc2ccc(F)cc21 | -2.41% | -7.79% | -5.17% | -2.88% | -1.08% | 1.94% | 13.8% | 21.9% | -6.35% | -8.97% | -10.5%
COCCNC(=O)Nc1ccc(-n2cncn2)c(F)c1 | -6.54% | 0% | -12.8% | 0.712% | -4.7% | 0% | 4.51% | 28.2% | 2.45% | 0% | -7.16%
Cc1ccc2c(n1)N(CCn1cccn1)CCN(C(=O)NC1CC1)C2 | -4.03% | 10.8% | -7.12% | 26.1% | 6.55% | -1.24% | 18.1% | -2.83% | 5.38% | 16.1% | -4.31%
CC(=O)N1CCCN(Cc2csc(-c3ncccn3)n2)CC1 | -0.976% | 13.2% | -3.37% | -1% | -3.02% | 3.55% | 20.4% | 12% | 6.38% | 18.2% | -3.23%
